Usually AC50 stands for the midpoint of the concentration-response curve, whichever way the signal moves.

Where “and” joins values, the source holds several entries; their conditions need not be identical. Equal entries are not always repeated. Records with an inconclusive call do not appear. The source holds several records for some structures; these can differ, active in one and inactive in another. Calls of active or inactive are those of the source. Rule for the calls: active = hit-call score of the fitted dose curve at least 0.9, where 1 is the maximum; inconclusive = response in the unintended direction; inactive = score below 0.9.

The experiment deals with turtle Estrogen Receptor (ERa), gene 101933533. Put plainly: ATG_trERa_XSP2: Attagene TRANS-FACTORIAL Multi-Species (XSP2) HepG2 Assay for turtle Estrogen Receptor (ERa) (AID 2283812).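 Note: actives raise reporter signal above DMSO so AC50 reflects agonist activity.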 Here is the method:
ATG_XSP2_multi-species_TRANS is a cell-based, multiplexed assay created by modifying the existing Attagene TRANS-FACTORIAL system to include a panel of nuclear receptors from some or all the following species: human (Homo sapiens), mouse (Mus musculus), frog (Xenopus laevis), zebrafish (Danio rerio), chicken (Gallus gallus), and turtle (Chrysemys picta). The ECOTOX-FACTORIAL format uses HepG2, a human liver cell line, with measurements taken at 24 hours after chemical dosing in a 24-well plate. Xsp2 included 3 nM 6-alpha-fluorotestosterone and 1.5 nM norgestrel to stimulate the androgen receptor.ATG_trERa_XSP2 is one of 29 assay components measured or calculated from the ATG_XSP2_multi-species_TRANS assay. It is designed to make measurements of mRNA induction, a form of inducible reporter, as detected with fluorescence intensity signals by Reverse transcription polymerase chain reaction (RT-PCR) and Capillary electrophoresis technology.The assay endpoint ATG_trERa_XSP2 was analyzed in the positive analysis fitting direction relative to DMSO as the negative control and baseline of activity. Using a type of inducible reporter, measures of mRNA for gain-of-signal activity can be used to understand the reporter gene at the transcription factor-level as they relate to the gene ER. Furthermore, this assay endpoint can be referred to as a primary readout, because this assay has produced multiple assay endpoints where this one serves a reporter gene function. To generalize the intended target to other relatable targets, this assay endpoint is annotated to the nuclear receptor intended target family, where the subfamily is steroidal.
Human liver HepG2 cells are transiently transfected with multiple reporter transcription units (MRTUs) in 6-well plates using FuGene 6 reagent (Roche; 3 ml FuGene/1 mg DNA). The MRTU constructs are regulated by a cis-regulating element (promoter). […] A major difference between the CIS and TRANS system is that in CIS activities of endogenous TFs are measured, whereas the TRANS assay evaluates changes in activities of exogenous, chimeric NR-Gal4 proteins. […] At the end of 24 hour incubation, total RNA was isolated using TriZol reagent (Invitrogen). The isolated RNA is then reverse-transcribed using oligo(dT) primer and Mo-MLV reverse transcriptase (Invitrogen) with DNAse I (Ambion) treatment for 30 min. The one-tenth of the produced cDNA was amplified by PCR using Taq DNA polymerase (Invitrogen) and two reporter sequence-specific primers. The PCR products were fluorescently labeled by primer extension with 6-arboxyfluorescein (6-FAM) 5'-labeled reporter sequence-specific primer (2 min at 95 C, 20 s at 68 C and 10 min at 72 C) and these products were digested with 5U of HpaI (New England Biolabs) for 2h at 37 C. The fragments were purified using Qiaquick PCR columns (Qiagen), analyzed on an ABI 3130xL genetic analyzer (Applied Biosystems) with peak positions identified by using a set of X-rhodamine (ROX)-labeled MapMarker1000 molecular weight standards (BioVentures). The raw capillary electrophoresis data was processed using Attagraph software (Attagene).
As to `CC(c1ccc(O)cc1)(c1ccc(O)cc1)c1ccc(O)cc1`, the call was inactive.

As for `Oc1ccc(C(c2ccc(O)cc2)(C(F)(F)F)C(F)(F)F)cc1`, the AC50 is 226 nM (active).

For the compound `c1cc2ccc3cccc4ccc(c1)c2c34`, the AC50 was 167 µM (active) and 27.8 µM (active).

As for `CCOC(=O)C(O)(c1ccc(Cl)cc1)c1ccc(Cl)cc1`, the AC50 is 6680 nM (active) and the compound was classed as inactive.

For the compound `Clc1ccc(C(c2ccccc2Cl)C(Cl)(Cl)Cl)cc1` (stereo not drawn), the AC50 is 1140 nM (active).

As for `C[C@]12CCC(=O)C=C1CC[C@@H]1[C@@H]2CC[C@@]2(C)[C@H]1CC[C@]2(C)O`, the AC50 is 2.1 nM (active).

With `Cc1cc(-c2ccc(N)c(C)c2)ccc1N`, the AC50 was 6.32 µM (active) and 13.2 µM (active).

With `CCC(=O)O[C@H]1CC[C@H]2[C@@H]3CCC4=CC(=O)CC[C@]4(C)[C@H]3CC[C@]12C`, the half-maximal activity concentration (AC50) is 17.3 nM (active) and 5.27 nM (active).

As for `CC(C)(O)C(=O)Nc1ccc([N+](=O)[O-])c(C(F)(F)F)c1`, the result was inactive.

In the case of `ClC(Cl)=C(c1ccc(Cl)cc1)c1ccc(Cl)cc1`, the AC50 is 10000 nM (active).

For the compound `C[C@]12CCC(=O)C=C1CC[C@@H]1[C@@H]2CC[C@]2(C)C(=O)CC[C@@H]12`, the half-maximal activity concentration (AC50) is 12.9 nM (active) and 12 nM (active).

Take `CC(C)(c1ccccc1)c1ccc(O)cc1`: the AC50 is 516 nM (active).
